Where “and” joins values, the source holds several entries; their conditions need not be identical. Equal entries are not always repeated. Hit rate of the full screen: of about 360,000 compounds, about 1,600 (0.44%) were called active.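 The calls were made as follows: active = every replicate showing at least 50% inhibition; inconclusive = mean inhibition at least 50% but not in every replicate; inactive = the rest.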 Only a selection was taken, and actives are over-represented in it overall. A structure can be active in one record and inactive in another.
molecular target: DNA repair protein RAD52 homolog (Homo sapiens) (UniProt P43351); experiment: RAD52 DNA annealing inhibitors, primary screen, biochemical, FRET, single point, set 2 (AID 651710); settings: recombinant RAD52 DNA annealing, FRET fluorescence; at 18.7 µM; stronger effect = higher value
Sequence (P43351 whole entry, looked up): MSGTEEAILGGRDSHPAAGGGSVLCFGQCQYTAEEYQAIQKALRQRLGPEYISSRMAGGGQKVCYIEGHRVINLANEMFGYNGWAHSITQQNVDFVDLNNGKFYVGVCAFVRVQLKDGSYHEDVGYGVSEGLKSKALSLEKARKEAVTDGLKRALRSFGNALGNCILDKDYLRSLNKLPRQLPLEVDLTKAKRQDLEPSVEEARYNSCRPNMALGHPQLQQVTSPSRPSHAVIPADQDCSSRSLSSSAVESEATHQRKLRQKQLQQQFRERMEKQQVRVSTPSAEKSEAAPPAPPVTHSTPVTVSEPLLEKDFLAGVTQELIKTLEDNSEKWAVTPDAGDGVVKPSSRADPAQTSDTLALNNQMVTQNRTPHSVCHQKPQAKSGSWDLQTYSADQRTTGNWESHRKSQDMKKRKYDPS

| SMILES | inhibition |
| --- | --- |
| C[C@@H]1CN([C@H](C)CO)C(=O)c2cc(-c3ccc(C#N)cc3)cnc2O[C@@H]1CN(C)C(=O)Nc1ccccc1 | 4.39% (inactive) |
| C[C@@H]1CN([C@@H](C)CO)C(=O)Cc2cc(NC(=O)CCCN(C)C)ccc2O[C@@H]1CN(C)Cc1ccc(-c2ccccc2)cc1 | 86.8% (active) |
| C[C@@H]1CN([C@@H](C)CO)C(=O)CCCn2nncc2CO[C@H]1CN(C)C(=O)Nc1ccc(C(F)(F)F)cc1 | -10.9% (inactive) and -1.52% (inactive) |
| CS(=O)(=O)N1CC2(C1)[C@H](c1ccccc1)[C@H](CO)N2Cc1ccc(F)cc1 | -16.8% (inactive) |
| C[C@@H]1CCCCO[C@H](CN(C)Cc2ccccc2)[C@H](C)CN([C@H](C)CO)C(=O)c2cc(NS(=O)(=O)c3ccc(Cl)cc3)ccc2O1 | 53.1% (active) |
| CC(Nc1nc(N2CCN(CCO)CC2)nc2ccccc12)c1ccccc1 (centres undefined) | -10.7% (inactive) |
| Cn1ccc(=Nc2ccc(NC(=O)c3ccc(N=c4ccn(C)c5ccc([N+](=O)[O-])cc45)cc3)cc2)cc1 | 94.9% (active) |
| CN(C)CC(=O)N1[C@H](CO)[C@@H](c2ccc(-c3cccc(C(=O)N(C)C)c3)cc2)[C@@H]1C#N | -31.9% (inactive) |
| COCC(=O)Nc1ccc2c(c1)OC[C@H](C)N(Cc1ccccc1OC)C[C@@H](C)[C@@H](OC)CN(C)C2=O | 5.08% (inactive) |
| O=C(NC[C@H]1CC[C@H]2[C@H](CN2Cc2cccc(Cl)c2)O1)C1CC1 | -6.18% (inactive) |
| Cc1ccc2c(c1)C1CN(C)CCC1N2S(=O)(=O)c1cccc(F)c1 (centres undefined) | -19.1% (inactive) |
| C[C@H]1CN([C@@H](C)CO)C(=O)CCCn2nncc2CO[C@@H]1CN(C)C(=O)Nc1ccc(N2CCN(C)CC2)cc1 | 60.1% (active) and 24.7% (inactive) |
| O=C(C[C@@H]1CC[C@@H]2[C@H](COC[C@@H](O)CN2S(=O)(=O)c2ccccc2)O1)NCC1CCCCC1 | 91% (active) |
| COc1cccc(S(=O)(=O)N2C[C@@H]3N[C@H](C2)C3c2ccc(-c3cccc(C(=O)N(C)C)c3)cc2)c1 (some centres undefined) | 10.5% (inactive) and 16.9% (inactive) |
| CCCN(C)C[C@@H]1Oc2ncc(-c3cccc(C(=O)N(C)C)c3)cc2C(=O)N([C@H](C)CO)C[C@@H]1C | -4.17% (inactive) |
| O=C(C1CCCC1)N1[C@H](CO)[C@H]2c3ccccc3N(S(=O)(=O)c3ccccc3)C[C@H]21 | -8.44% (inactive) |
| CO[C@@H]1CN(C)C(=O)c2cc(NC(=O)NC(C)C)ccc2OC[C@@H](C)N(CC2CC2)C[C@@H]1C | -2.47% (inactive) |
| CCCNC(=O)N(C)C[C@@H]1Oc2ncc(C#CC(C)C)cc2C(=O)N([C@H](C)CO)C[C@H]1C | -2.25% (inactive) |
| COc1ccc(CN(C)C[C@@H]2OCCCC[C@@H](C)Oc3ccc(NS(=O)(=O)c4ccc(C)cc4)cc3C(=O)N([C@@H](C)CO)C[C@H]2C)cc1 | 21% (inactive) |
| COc1ccc(S(=O)(=O)N2CC[C@@H]3[C@@H](CO)Nc4ccc(C#Cc5cccnc5)cc4[C@@H]32)cc1 | 0.847% (inactive) |
| O=C(NCCN1CCN(Cc2ccccc2)CC1)c1cc2c(=O)[nH]c3ccccc3c2s1 | -32.4% (inactive) |
| COc1ccccc1S(=O)(=O)N(C)C[C@H]1Oc2cc(C#CCC3CCCC3)ccc2S(=O)(=O)N([C@@H](C)CO)C[C@H]1C | 9.21% (inactive) |

| SMILES | inhibition |
| --- | --- |
| CC(C)NC(=O)N1C[C@@H]2[C@H](c3ccccc31)[C@H](CO)N2C(=O)C1CCCC1 | 0.805% (inactive) |
| O=C(C1CCCC1)N1CCCCN2[C@@H](CO)[C@H](c3ccc(-c4cccc(F)c4)cc3)[C@@H]2C1 | 44.8% (inactive) |
| CN(C)C(CNC(=O)c1ccc(OCc2cn3ccccc3n2)cc1)c1ccco1 (centres undefined) | -13.9% (inactive) |
| C[C@@H]1CN([C@H](C)CO)C(=O)c2cccc(NC(=O)Nc3ccc4c(c3)OCO4)c2O[C@H]1CN(C)S(=O)(=O)c1ccc(Cl)cc1 | -13.7% (inactive) |
| CCN(CC)CCN(C(=O)c1ccc(N2C(=O)CCC2=O)cc1)c1nc2cc3c(cc2s1)OCO3 | 40.8% (inactive) |
| CCN(C[C@@H]1[C@H](c2ccccc2)[C@@H](CO)N1CC1CC1)C(=O)c1ccccn1 | -2.51% (inactive) |
| C[C@H](CO)N1C[C@H](C)[C@H](CN(C)Cc2ccc(-c3ccccc3)cc2)Oc2ccc(NC(=O)Nc3ccc(F)cc3)cc2CC1=O | -6.38% (inactive) |
| Fc1ccc(-c2ccc(NCCN3CCOCC3)nn2)cc1 | -7.71% (inactive) |
| COc1ccc(NC(=O)Nc2ccc3c(c2)[C@@H]2C[C@H](CC(=O)N4CCCCC4)O[C@H](CO)[C@@H]2O3)cc1 | -6.62% (inactive) |
| CCCC#Cc1ccc([C@@H]2[C@@H](CO)N3C(=O)CN(C(=O)Nc4ccc(F)cc4)C[C@@H]23)cc1 | 6.28% (inactive) |
| COc1cccc(CNc2nc(NCc3ccccc3OC)nc3ccsc23)c1 | -11.5% (inactive) |
| Cc1c(C)n(Cc2ccc(Cl)cc2)c2ccc(C(=O)NCCCN3CCOCC3)cc12 | -12.7% (inactive) |
| Cc1c(CCOC(=O)CC23CC4CC(CC(C)(C4)C2)C3)sc[n+]1Cc1ccc([N+](=O)[O-])cc1 | 57.8% (active) |
| COc1ccc(C(=O)COC(=O)c2ccc([N+](=O)[O-])s2)cc1OC | -8.04% (inactive) |
| Cc1cccc(NC(=S)NCc2ccc3[nH]c4c(c3c2)CCCC4)c1 | -21.7% (inactive) |
| CC(C)[C@@H](C)/C=C/[C@@H](C)[C@H]1CC[C@@H]2[C@]1(C)CCC1[C@]23C=C[C@]2(C[C@@H](O)CC[C@]12C)N(c1ccc([N+](=O)[O-])cn1)O3 (some centres undefined) | 73.5% (active) |
| COc1ccc(NC(=O)Nc2ccc3c(c2)C(=O)N([C@@H](C)CO)C[C@@H](C)[C@H](CN(C)S(=O)(=O)c2cccs2)O3)cc1 | -4.93% (inactive) |
| CO[C@H]1CN(C)C(=O)c2ccc(NC(=O)Nc3ccccc3)cc2OC[C@@H](C)N(C(=O)CC2CC2)C[C@@H]1C | 7.81% (inactive) |
| O=C1CN(S(=O)(=O)c2ccccc2)C[C@H]2[C@H](c3ccc(C4=CCCC4)cc3)[C@@H](CO)N12 | -19.1% (inactive) |
| COc1ccccc1S(=O)(=O)N1C[C@@H]2N[C@H](C1)C2c1ccc(-c2cccc(C)c2)cc1 (some centres undefined) | 56.8% (active) and 37.8% (inactive) |
| CN1C(=O)CN2CCc3ccccc3C2c2cc(Cl)ccc21 (centres undefined) | -6.27% (inactive) |
| COc1ccccc1C#Cc1ccc([C@@H]2[C@H](CO)N3CCCCN(C(=O)C4CCCC4)C[C@@H]23)cc1 | 71% (active) |

| SMILES | inhibition |
| --- | --- |
| Nc1c(C(=O)OCC(=O)Nc2ccc(OC(F)F)cc2)[nH]c(=O)[nH]c1=O | -4.75% (inactive) |
| CCc1ccc(S(=O)(=O)NCC(O)COc2ccc(OC)cc2)cc1 (centres undefined) | -8.48% (inactive) |
| CC=Cc1ccc2n(c1=O)C[C@@H]1[C@@H](CO)[C@H](C(=O)N(C)C)[C@H]2N1CCc1ccccc1 (mixture of isomers) | -10.1% (inactive) |
| O=C1Nc2cc(C(=O)N3CCC(N4CCCCC4)CC3)ccc2S/C1=C\c1ccccc1 | 39.6% (inactive) |
| COc1cccc2sc3cc(NCC[C@@H]4CCCN4C)ccc3c(=O)c12 | -48.1% (inactive) |
| Cc1noc(C)c1S(=O)(=O)Nc1cccc2c1O[C@@H](CN(C)S(=O)(=O)c1cn(C)cn1)[C@@H](C)CN([C@H](C)CO)C2=O | -26.9% (inactive) |
| C[C@@H]1CCCCO[C@H](CN(C)C(=O)CCCN(C)C)[C@H](C)CN([C@@H](C)CO)C(=O)c2cc(NS(=O)(=O)c3ccc(Cl)cc3)ccc2O1 | 52.5% (active) |
| CC(C)CC#Cc1ccc2c(c1)O[C@H](CN(C)S(=O)(=O)c1cccc(F)c1)[C@@H](C)CN([C@@H](C)CO)S2(=O)=O | 10.9% (inactive) |
| Oc1ccc(N=Cc2sc3ccccc3c2Cl)cc1 | 55.8% (active) |
| CN(C)C(=O)C[C@@H]1C[C@@H]2c3cc(NC(=O)C4CCOCC4)ccc3O[C@@H]2[C@@H](CO)O1 | -0.675% (inactive) |
| Cc1cc(C)n(-c2nnc(N3CCN(c4ccccc4)CC3)nn2)n1 | -6.3% (inactive) |
| COc1ccc(CN(C)C[C@H]2OCCCC[C@H](C)Oc3ccc(NC(=O)c4ccccc4)cc3C(=O)N([C@@H](C)CO)C[C@@H]2C)cc1 | 28.1% (inactive) |
| C[C@@H]1CN([C@@H](C)CO)C(=O)Cc2cc(NC(=O)Nc3ccc4c(c3)OCO4)ccc2O[C@H]1CN(C)S(=O)(=O)c1ccccc1 | 2.34% (inactive) |
| COc1cccc(-c2ccc([C@@H]3[C@@H](CO)N4C(=O)CN(C(=O)C5CCCCC5)C[C@H]34)cc2)c1 | -17.9% (inactive) |
| CO[C@H]1CN(C)C(=O)c2ccc(NC(=O)c3cccc(F)c3)cc2OC[C@@H](C)N(C(C)=O)C[C@@H]1C | 3.49% (inactive) |
| O=C(C[C@@H]1C=C[C@@H](NC(=O)C2CCC2)[C@H](CO)O1)NCC1CC1 | -2.1% (inactive) |
| CCN(CC(=O)Nc1ccc(NC(C)=O)cc1)C(=O)C1CC(=O)N(Cc2ccc(C)cc2)C1 (centres undefined) | -6.68% (inactive) |
| CC(C)NC(=O)N(C)C[C@H]1OCCCC[C@@H](C)Oc2ccc(NC(=O)C3CCCCC3)cc2C(=O)N([C@H](C)CO)C[C@H]1C | -14% (inactive) |
| Cc1occc1C(=O)N/N=C/c1ccc(-c2cccc([N+](=O)[O-])c2)o1 | -14% (inactive) |
| CCN1CCCC1CNC(=O)c1ccc2c(c1)NC(=O)/C(=C\c1ccccc1F)S2 (centres undefined) | 87.1% (active) |

Reference: PubChem BioAssay AID651710 (Broad Institute, 2012)
